# JMJD2A Tudor: blocks the human JMJD2A Tudor domain. O75164. AlphaScreen JMJD2A-Tudor / H3K4me3 peptide binding. Potency, µM (doses to about 114 µM), actives largely listed as inhibitors. actives 4.4% (n = 390,000); note: nearly all actives have a fitted effect of over 50% in size
# HP1b chromo inh: blocks HP1-beta chromodomain binding to methylated histone tails; P83916; AlphaScreen HP1-beta / biotin-H3K9me3 peptide binding; Potency, µM (highest dose often 114 µM), most hits filed as inhibitors; actives 0.56% (n = 390,000); AID 540317; note: nearly all actives have a fitted effect of over 70% in size
#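 AlphaScreen: HP1-beta (50 nM) preformed 30 min with biotin-H3(1-18)K9me3 peptide (50 nM) in PBS pH 7.4, 0.01% Tween-20. Compound added for 30 min at RT, then streptavidin donor/nickel chelate acceptor beads (10 ug/mL) for 30 min.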
# CtBP-E1A inh: blocks the CtBP interaction with E1A; actives 0.49% (n = 340,000); AlphaScreen GST-E1A/His-CtBP binding, 1536-well; active compounds read low; activity change, % (no concentration beside the values); AID 651724; in the data active = activity change below about -65%; inconclusive = mostly about -30% to -63%
#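 Homogeneous bead-based format: GST-tagged E1A captured on glutathione donor beads, His-tagged CtBP on nickel acceptor beads; compounds precede bead addition by 2 h at 37 °C.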
# Six1-Eya2 inh: inhibitors of human Six1/Eya2 interaction | AlphaScreen GST-Six1/His-Eya2 binding, biochemical; active compounds read low | Q15475+O00167 | AID 651725 | activity change, % (concentration not given with the values) | actives 0.56% (n = 360,000); in the data active = activity change below about -65%; inconclusive = mostly about -30% to -63%
# Target sequence (O00167 whole entry, looked up): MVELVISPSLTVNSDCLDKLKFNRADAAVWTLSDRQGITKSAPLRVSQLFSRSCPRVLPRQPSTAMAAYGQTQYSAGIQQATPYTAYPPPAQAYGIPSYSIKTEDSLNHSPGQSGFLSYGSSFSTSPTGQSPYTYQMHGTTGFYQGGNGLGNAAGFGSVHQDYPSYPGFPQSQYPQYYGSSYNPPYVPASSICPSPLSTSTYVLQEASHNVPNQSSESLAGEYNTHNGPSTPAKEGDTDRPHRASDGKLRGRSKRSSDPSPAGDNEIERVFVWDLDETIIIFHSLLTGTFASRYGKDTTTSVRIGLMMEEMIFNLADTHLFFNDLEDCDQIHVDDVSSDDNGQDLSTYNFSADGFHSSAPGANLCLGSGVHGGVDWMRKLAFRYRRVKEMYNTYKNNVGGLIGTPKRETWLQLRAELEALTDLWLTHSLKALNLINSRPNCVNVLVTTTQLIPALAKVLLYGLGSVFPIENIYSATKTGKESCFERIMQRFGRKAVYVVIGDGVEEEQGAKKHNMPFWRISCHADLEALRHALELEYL
# Target sequence (Q15475 whole entry, looked up): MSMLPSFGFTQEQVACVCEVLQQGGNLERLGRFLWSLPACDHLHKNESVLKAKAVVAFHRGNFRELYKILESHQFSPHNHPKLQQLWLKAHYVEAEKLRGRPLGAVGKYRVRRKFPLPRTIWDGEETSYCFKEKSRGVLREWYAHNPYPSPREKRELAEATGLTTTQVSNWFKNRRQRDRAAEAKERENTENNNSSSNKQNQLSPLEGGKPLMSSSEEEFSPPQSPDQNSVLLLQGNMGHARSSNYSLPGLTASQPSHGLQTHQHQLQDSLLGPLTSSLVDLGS
#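 AlphaScreen luminescence read after one hour at 37 °C in darkness. Pin-transferred compounds met GST-Six1 and His-Eya2 protein (5X stock 250 nM/500 nM) plus glutathione donor and Ni-chelate acceptor beads (5X, 50 ug/mL).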
# TDP1 block: inhibitors of human tyrosyl-DNA phosphodiesterase TDP1. Q9NUW8. recombinant TDP1, AlphaScreen DNA substrate cleavage. Potency, µM (series often up to 130 µM), actives largely listed as inhibitors. actives 0.28% (n = 350,000). AID 485290; note: nearly all actives have a fitted effect of over 40% in size
#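 Compounds were preincubated with Tdp1 (1 nM final) for 15 min at room temperature before substrate (15 nM final) started a 5 min reaction; beads (10 ug/ml final) were then added for 10 min before AlphaScreen detection.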
# BAZ2B inh: BAZ2B (human) inhibition; AlphaScreen BAZ2B-H3K14Ac peptide displacement; Potency, µM (highest dose often 114 µM), actives largely listed as inhibitors; actives 4.4% (n = 360,000); AID 504333; note: nearly all actives have a fitted effect of over 60% in size
#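 BAZ2B 50 nM plus b-H3(5-23)K14Ac 50 nM, PBS pH 7.4/0.01% Tween-20, 30 min RT; compound added (max 110 uM), 30 min RT; streptavidin donor/Ni-chelate acceptor beads 10 ug/mL final, 20 min dark; AlphaScreen read.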
# Numbers stand for hits; . = inactive; ? = inconclusive; / = not tested or not shown; [ ] = remark or other dose. An excerpt weighted towards active compounds, which were near 5.3% of everything screened. Unless noted, calls come from the whole dose curve; as a rule, active = well fitted inhibition curve with a large enough effect; inconclusive = small, poorly fitted or top-dose-only effect; inactive = no such curve, though single readings can be large or run the other way.
SMILES,JMJD2A Tudor,HP1b chromo inh,CtBP-E1A inh,Six1-Eya2 inh,TDP1 block,BAZ2B inh
Cc1cc2c(s1)c1cnn(Cc3c(F)ccc(F)c3Cl)c(=O)c1n2C,.,/,/,/,/,/
CCOC(=O)c1ccc(N2C(=O)c3[nH]nc(-c4ccc(C)cc4)c3C2c2cccs2)cc1 (stereo unspecified),.,.,/,/,.,/
COc1ccc(CC(CC(=O)O)C(=O)Nc2ccc(Cl)c(Cl)c2)cc1 (stereo unspecified),8.9µM,.,.,.,/,.
CCn1nnnc1NCc1ccc(SC)cc1,.,.,.,.,/,.
O=C(NNS(=O)(=O)c1ccccc1)c1ccncc1,10µM,.,.,.,.,.
CCc1nc2ccc(C(=O)NCCc3ccco3)cc2nc1CC,.,.,.,.,.,.
CCOc1cccc(OCCOCCN(C)C)c1,22µM,?,.,.,.,?
O=C(O)CSC1=NC(=Nc2cccc(Cl)c2)C2(CCCCC2)N1c1ccccc1,44.7µM,?,.,.,.,.
CC(C)(C)c1cc[n+](/C(C(=S)Nc2ccccc2F)=C(/[O-])c2ccc3c(c2)OCCO3)cc1,?,.,.,.,.,35µM
O=P(O)(CCc1ccccn1)CN1CCOCC1,?,.,.,.,.,.
O=C(O)c1cc(NCc2ccc3c(c2)OCO3)ccc1N1CCOCC1,.,.,.,.,.,.
O=C(O)c1nn2c(C(F)(F)F)cc(-c3cccs3)nc2c1Cl,.,.,-67,-74,.,.
Oc1ccc(N2CCN(c3ccnc4cc(Cl)ccc34)CC2)cc1,56µM,?,.,.,.,?
O=C(c1cc(-c2ccc(O)cc2)on1)N1CCN(c2ccccc2)CC1,56µM,.,.,.,.,?
Cc1cccc(-c2nn3c(=O)cc(CN4CCN(C(=O)/C=C/c5ccccc5)CC4)nc3s2)c1,.,.,/,/,.,.
c1ccc(-c2nc(-c3cccc4ccccc34)c(NC3CCCCC3)o2)cc1,/,/,/,/,.,/
O=C(Nc1nnc(C2=COCCO2)o1)c1ccc([N+](=O)[O-])cc1,50µM,.,.,.,.,35µM
CCc1ccccc1N1C(=O)N(Cc2ccccc2C)c2ccccc2S1(=O)=O,.,.,/,/,.,.
CCOC(=O)c1nc(C)[nH]c1C(=O)OCC,17.8µM,.,.,.,.,79.4µM
COCCn1ccc2c(OCC(=O)Nc3ccccc3F)cccc2c1=O,.,.,/,/,.,.
CN(CCOc1ccccc1)CC(O)COc1ccccc1 (stereo unspecified),.,.,.,.,.[0.0935 µM],.
CC1=C(C(=O)OCc2ccccc2)C(c2ccccc2-c2ccccc2)NC(=O)N1CCCCCC(=O)O (stereo unspecified),?,.,.,.,.,50µM
O=C(Nc1nnc(C2CC2)s1)C1Cc2ccccc2CN1C(=O)c1ccco1 (stereo unspecified),?,?,.,.,.,50µM
COc1ccc(-n2c(C)cc(C(=O)CSc3ccc(NC(C)=O)cc3)c2C)cc1,?,?,.,.,.,44.7µM
COc1ccc(CCNC(=O)Cn2c(=O)nc(-c3ccccc3)c3ccccc32)cc1OC,.,.,/,/,.,.
SMILES,JMJD2A Tudor,HP1b chromo inh,CtBP-E1A inh,Six1-Eya2 inh,TDP1 block,BAZ2B inh
COc1ccc(N2CCN(CCCNC(=O)Cn3c(-c4cccs4)cc4ccccc43)CC2)cc1,17.8µM,.,/,/,.,?
Cc1ccc(-n2c(N)c(C(=O)N3CCCCC3)sc2=S)cc1,?,16µM,.,.,.,?
NNS(=O)(=O)c1ccc(N2CCCC2=O)c([N+](=O)[O-])c1,25µM,.,/,.,.,.
COc1ccc(OC)c(-n2c(-c3cc(-c4ccco4)[nH]n3)n[nH]c2=S)c1,?,.,.,.,.,.
Cn1c(=O)c2cc(C(=O)N3CCN(c4ccc(Cl)cc4)CC3)sc2c2ccccc21,.,.,/,/,.,/
COc1ccc(C(=O)CCN2CCCC(C)C2)cc1 (stereo unspecified),.,.,.,.,/,.
CCn1c(SCC(=O)c2ccc(C)cc2)nnc1-c1ccoc1C,.,.,.,.,.,.
CCCCc1ccc(NC(=O)COc2cccc3c(=O)n(C)ccc23)cc1,.,.,/,/,.,.
O=C(Cn1cnc([N+](=O)[O-])n1)c1ccc(O)c(O)c1,?,.,.,.,/,79µM
COc1ccc(N2CCN(Cc3nc(N)nc(N4CCCc5ccccc54)n3)CC2)cc1,50µM,?,.,.,.,11µM
COC(=O)C1=C(O)/C(=C\c2ccc(CNC(=O)C(=O)Nc3ccc(C)cc3)o2)N=C1C,?,.,.,.,.,32µM
CSc1nccn1C(=O)c1ccccc1[N+](=O)[O-],35µM,.,.,.,.,.
CC(C)N1CCc2c(sc(NC(=O)c3cc4cc([N+](=O)[O-])ccc4s3)c2C(N)=O)C1,?,?,.,.,.,40µM
CN(C)CCOCCOc1ccc(Cl)cc1C(C)(C)C,3.16µM,?,.,.,.,50.1µM
CC(=O)N1CCc2c(sc3c2c(=O)n(-c2cc(Cl)ccc2C)c(=O)n3Cc2ccccc2F)C1,.,.,/,/,.,?
COc1cccc(CN2CCc3nc(Nc4ccc5c(c4)OCCO5)ncc3C2)c1OC,56.2µM,?,/,/,.,35.5µM
COc1ccc(N2CCN(C(=O)CSc3nc(-c4ccccc4)no3)CC2)cc1,.,.,/,/,.,.
O=C(Nc1ccc(N2CCOCC2)cc1)c1ccc2nc(-c3ccco3)c(-c3ccco3)nc2c1,.,.,.,.,.,.
Cc1ccc(CCNC(=O)c2cc3c(=O)oc4ccccc4c3s2)cc1,.,.,/,/,.,.
C=CCn1c(CSCc2ccc(F)cc2)n[nH]c1=S,.,.,/,.,.,.
Cc1cccc2c(N=NC(=O)c3ccc(NS(=O)(=O)c4cccs4)cc3)c(O)[nH]c12,?,.,.,?,50µM,?
O=C(C1CCN(Cc2cc(Cl)ccc2O)CC1)N1CCN(Cc2ccccc2)CC1,3.5µM,?,.,.,.,?
CC(C)(C)c1ccc(C(=O)NNc2ncnc3c2cnn3-c2ccccc2)cc1,.,.,/,/,.,.
CCOc1ccccc1N1CC(C(=O)N2CCc3ccccc3C2)CC1=O (stereo unspecified),28µM,.,.,.,.,.
COc1cc(-c2ccno2)ccc1S(=O)(=O)N1CCN(c2ccc(C(C)=O)cc2)CC1,.,.,/,/,.,.
Cc1cccc(NC(=O)CSc2nc3c([nH]c4ccccc43)c(=O)n2-c2ccc(F)cc2)c1C,.,.,/,/,.,.

# Screens deposited in PubChem by National Center for Advancing Translational Sciences (NCATS).
